# Calls of active or inactive are those of the source.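 How the source made its calls, unless noted: active means fluorescence slope after compound addition differing from the mean of all screened samples at 99.7% confidence, in either direction; inactive means the rest.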
# What was measured:
# [1] = inhibitors of TNFa-induced NFkB p65 translocation, primary screen, imaging, HUVEC, MLSMR starter and 10KST1 sets (AID 438;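 active means inhibition above 20% together with a positive visual image hit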;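 further: compound added about 3h40 before a 20 min TNFalpha stimulation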;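 on inhibition: signal is the nuclear over cytoplasmic p65 intensity ratio per well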); settings: HUVEC TNFa-induced p65 nuclear translocation; cell count: measured here: nuclei count (cytotoxicity indicator), at 2.08 µM; inhibition: at 2 µM, stronger effect = higher value, 0% TNFa-plus-vehicle, 100% no-TNFa wells
# [2] = reduction of polyQ htt aggregates in cells – imaging, exon1htt(103Q)mCFP cells, high-content imaging, primary screen (AID 483;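 active means visual image review flags a hit and inhibition of aggregation exceeds 20%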;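 further: compound exposure lasted 3 days before fixation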;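 on nuclei count: percent of the per-plate median nuclei count of sample wells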); settings: exon1htt(103Q)mCFP cell line, aggregate imaging, at 2 µM; inhibition of aggregation: stronger effect = higher value; nuclei count: measured here: cell count, toxicity
# [3] = endothelial E-selectin expression blockers – imaging, HUVEC, immunofluorescence, MLSMR starter and 10KST1 sets, primary screen (AID 487;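 active means visually confirmed hit in the image check and inhibition above 20%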;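 on inhibition: signal is fraction of cell area covered by stained E-selectin grains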;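 on nuclei count: 100% = median nuclei count of all wells on the same plate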); settings: HUVEC TNFalpha-induced E-selectin immunofluorescence imaging, at 2 µM; inhibition: stronger effect = higher value; nuclei count: measured here: cell number, toxicity
# [4] = biological target: Voltage-gated potassium channel subunit beta-2 (Rattus norvegicus) (UniProt P62483); assay: inhibitors of rat Kvbeta2 reductase activity – biochemical, NADPH fluorescence, primary screen (AID 622;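 active means fluorescence slope higher than the sample average by over 3 SD, cut at about -0.22 in these data, passing the limit was not always enough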;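 further: slope of raw intensity against log time taken from 70 to 1610 s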); settings: recombinant KvBeta, 4-cyanobenzaldehyde reduction, at 10 µM, stronger effect = higher value
# Sequence of Voltage-gated potassium channel subunit beta-2 (Rattus norvegicus) (P62483 whole entry, looked up): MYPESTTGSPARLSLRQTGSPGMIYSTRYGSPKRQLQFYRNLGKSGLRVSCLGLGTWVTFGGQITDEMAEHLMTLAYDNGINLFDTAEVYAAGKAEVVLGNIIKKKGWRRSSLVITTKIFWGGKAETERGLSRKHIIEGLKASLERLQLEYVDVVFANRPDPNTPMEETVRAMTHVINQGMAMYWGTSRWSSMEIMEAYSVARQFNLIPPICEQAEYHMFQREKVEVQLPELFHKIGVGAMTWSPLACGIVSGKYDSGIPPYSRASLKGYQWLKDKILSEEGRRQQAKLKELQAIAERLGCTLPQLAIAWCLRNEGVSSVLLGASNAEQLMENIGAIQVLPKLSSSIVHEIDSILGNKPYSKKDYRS
# [5] = biological target: Voltage-gated potassium channel subunit beta-2 (Rattus norvegicus) (UniProt P62483); assay: enhancers of rat Kvbeta2 NADPH turnover – biochemical, NADPH fluorescence, primary screen (AID 623;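 active means NADPH fluorescence slope more negative than the mean of all samples by about 3 SD, 99.7% confidence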;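 further: fluorescence intensity change per second fitted from 20 to 320 s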); settings: Recombinant KvBeta, NADPH fluorescence decrease slope, 10 min; at 10 µM; stronger effect = lower value
# [6] = biological target: Alpha-2C adrenergic receptor (Homo sapiens) (UniProt P18825); assay: compounds altering alpha2C-coupled GIRK flux – cell-based, HEK293 alpha2C/GIRK1/2, thallium flux, primary screen (AID 624); settings: thallium flux BTC fluorescence, at 10 µM, actives lie on both sides;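 further: slope of fluorescence ratio to pre-addition baseline per second over 15 to 24 s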
# Sequence of Alpha-2C adrenergic receptor (Homo sapiens) (P18825 whole entry, looked up): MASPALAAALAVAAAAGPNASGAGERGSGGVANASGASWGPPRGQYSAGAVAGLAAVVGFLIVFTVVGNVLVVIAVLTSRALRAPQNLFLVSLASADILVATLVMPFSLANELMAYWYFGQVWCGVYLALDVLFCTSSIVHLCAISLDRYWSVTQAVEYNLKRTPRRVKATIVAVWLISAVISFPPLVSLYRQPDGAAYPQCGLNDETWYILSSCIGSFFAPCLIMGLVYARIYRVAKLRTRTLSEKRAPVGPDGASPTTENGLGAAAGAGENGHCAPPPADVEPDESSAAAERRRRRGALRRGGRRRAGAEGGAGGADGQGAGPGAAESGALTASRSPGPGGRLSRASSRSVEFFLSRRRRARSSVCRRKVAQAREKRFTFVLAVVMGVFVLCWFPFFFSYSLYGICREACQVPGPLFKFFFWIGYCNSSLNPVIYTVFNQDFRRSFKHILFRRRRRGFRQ
# [7] = blockers of RIG-like receptor reporter activation – cell-based, Sendai virus stimulus, luciferase, 10K MLSCN set, TLR/RLR signaling modifier project, primary screen (AID 602276;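 active means inhibition at or above 50% at 10 µM; inactive means inhibition below 50%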;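 further: firefly luciferase from ISG56 promoter only with Renilla not read in this screen; 0% = Sendai virus plus DMSO and 100% = medium plus DMSO without virus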); settings: HEK293 RL24 IRF3 luciferase reporter, at 10 µM, stronger effect = higher value
# [8] = TLR3 IRF3 reporter activation blockers – cell-based, poly I:C stimulus, luciferase, 10K MLSCN set, primary screen (AID 602277;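 active means inhibition of the reporter signal at or above 50%; inactive means inhibition below 50%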); settings: HEK293-TLR3 RL24 IRF3 luciferase reporter, at 10 µM, stronger effect = higher value
SMILES,cell count [1],inhibition [1],inhibition of aggregation [2],nuclei count [2] [%],inhibition [3],nuclei count [3] [%],fluorescence slope [4],NADPH fluorescence slope [5],slope [6],inhibition [7],inhibition [8]
Cc1cnc(NC(=O)CSc2nc3ccccc3c(=O)[nH]2)s1,281,8.9% (inactive),-0.5% (inactive),99.4,65% (active),98.4,-0.427 (inactive),5.1e-05 (inactive),0.00477 (inactive),2.98% (inactive),-0.232% (inactive)
Cc1[nH]nc(N=CC2=C(O)CC(C)(C)CC2=O)c1-c1ccc(Cl)cc1,344,10.1% (inactive),-7.7% (inactive),102,-27.4% (inactive),128,-0.402 (inactive),1.2e-05 (inactive),0.00588 (inactive),11.6% (inactive),-25.9% (inactive)
CCOCCCNC(=O)C(c1ccccc1)N(Cc1ccc2c(c1)OCO2)C(=O)CNC(C)=O (centres undefined),220,10.9% (inactive),0.6% (inactive),94.8,-63.6% (inactive),95.1,-0.562 (inactive),-2.1e-05 (inactive),0.00624 (inactive),10.2% (inactive),16.2% (inactive)
CC1(C)CC(=O)C(CC(=O)NC(=O)NCc2ccccc2)=C(O)C1,462,3.4% (inactive),0.1% (inactive),102,-65.4% (inactive),99.2,-0.501 (inactive),1e-05 (inactive),0.00433 (inactive),-1.73% (inactive),7.39% (inactive)
c1ccc2c(c1)nc(-c1ccncc1)n1nnnc21,517,-8.5% (inactive),8.6% (inactive),104,-111% (inactive),179,-0.359 (inactive),-1.7e-05 (inactive),0.00824 (inactive),7.9% (inactive),0.706% (inactive)
Cc1c(NC(=O)c2nn(C)c(=O)c3ccccc23)c(=O)n(-c2ccccc2)n1C,426,4.2% (inactive),-1.2% (inactive),98.9,-56.3% (inactive),136,-0.496 (inactive),-1.3e-05 (inactive),0.00499 (inactive),0.784% (inactive),-0.356% (inactive)
COc1ccccc1OCC(=O)Nc1ccc(S(=O)(=O)Nc2nc(C)cc(C)n2)cc1,376,0% (inactive),-13.8% (inactive),102,-84% (inactive),121,-0.335 (inactive),-6.1e-05 (inactive),0.00524 (inactive),11.5% (inactive),17.1% (inactive)
CCCCc1cc2c(c(NC(C)=O)n1)c(=O)oc1ccccc12,620,-9.4% (inactive),14.7% (inactive),110,3.6% (inactive),104,-0.509 (inactive),-2.7e-05 (inactive),0.00617 (inactive),12.1% (inactive),40.5% (inactive)
COCCSc1nnc(NC(=O)CSCc2ccccc2)s1,524,-14.6% (inactive),3.8% (inactive),112,-31.2% (inactive),89.4,-0.528 (inactive),-3.2e-05 (inactive),0.00459 (inactive),19% (inactive),26.7% (inactive)
CC(=O)c1c(O)cc(C)n(Nc2nc(C)cc(C)n2)c1=O,625,-12.1% (inactive),-23.4% (inactive),91.3,28.7% (inactive),91.8,-0.343 (inactive),-5.3e-05 (inactive),0.00406 (inactive),-1.56% (inactive),-18.7% (inactive)
O=C(Cn1c(NCCO)nc2ccccc21)c1ccccc1,513,4.9% (inactive),18.2% (inactive),106,-58.5% (inactive),115,-0.58 (inactive),-1.8e-05 (inactive),0.00599 (inactive),9.81% (inactive),29.4% (inactive)
COC(=O)c1sc(N)c(C(=O)OC)c1COC(=O)C1CC(=O)N(Cc2ccco2)C1 (centres undefined),303,-1.9% (inactive),-1.7% (inactive),100,-45.6% (inactive),124,-0.265 (inactive),-4.3e-05 (inactive),0.00671 (inactive),15.8% (inactive),11.9% (inactive)
CCOC(=O)c1cc(-c2ccco2)nc2c1c(C)nn2CCC#N,590,-10.8% (inactive),-3.4% (inactive),103,-15.3% (inactive),146,-0.214 (active),2.1e-05 (inactive),0.00625 (inactive),-22.4% (inactive),-3.59% (inactive)
COc1ccc(C(=O)c2coc3ccc(O)c(CN4CCCCC4)c23)cc1,828,-6.8% (inactive),-9.1% (inactive),108,-25.2% (inactive),112,-0.597 (inactive),-1.2e-05 (inactive),0.00458 (inactive),-9.24% (inactive),-15.8% (inactive)
